HP1b binding inh: blocks HP1-beta chromodomain binding to methylated histone tails | P83916 | AlphaScreen HP1-beta / biotin-H3K9me3 peptide binding | Potency, µM (titrated, usually from 114 µM), for the others: top-dose activity change, negative = inhibition, usual class: inhibitors | actives 0.56% (n = 390,000); note: nearly all actives have a fitted effect of over 70% in size
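AlphaScreen: HP1-beta (50 nM) preformed 30 min with biotin-H3(1-18)K9me3 peptide (50 nM) in PBS pH 7.4, 0.01% Tween-20. Compound added for 30 min at RT, then streptavidin donor/nickel chelate acceptor beads (10 ug/mL) for 30 min.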
TDP1 block: TDP1 (human) enzyme inhibition | recombinant TDP1, AlphaScreen DNA substrate cleavage | Potency, µM (highest dose often 130 µM), without a hit: at the top dose activity change, negative = inhibition, hits mostly inhibitors | actives 0.28% (n = 350,000) | AID 485290; note: % is set by controls: 0 for no effect and ±100 for the full control effect; nearly all actives have a fitted effect of over 40% in size
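Here, a 5' biotin and 3' phosphotyrosine-FITC DNA oligonucleotide reports Tdp1 activity: intact substrate bridges AlphaScreen beads, while cleavage leaves a 3' phosphate and drops signal. All incubations at room temperature.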
BAZ2B inh: inhibitors of human BAZ2B bromodomain | AlphaScreen BAZ2B-H3K14Ac peptide displacement | Potency, µM (highest dose often 114 µM), for inactives: top-dose activity change, negative = inhibition, hits mostly inhibitors | actives 4.4% (n = 360,000) | AID 504333; note: % is set by controls: 0 for no effect and ±100 for the full control effect; nearly all actives have a fitted effect of over 60% in size
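In this displacement format the biotinylated H3(5-23) peptide acetylated at Lys14 serves as ligand at 50 nM, with BAZ2B at 50 nM in PBS pH 7.4 containing 0.01% Tween-20. Donor and acceptor beads are 10 ug/mL final.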
Sfp PPTase inh: Sfp phosphopantetheinyl transferase inhibition | Q9F4F7 | Biochemical Sfp PPTase activity, qHTS | Potency, µM, inactives show largest response in the series, negative = inhibition, usual class: inhibitors | actives 3.5% (n = 310,000) | AID 1490;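 note: the enzyme is Sfp with the accession as filed and its product quenches rhodamine fluorescence; 0% = enzyme reaction without inhibitor and -100% = no enzyme wells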
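Reaction rates are the 30-min fluorescence difference (ex 525, em 598 nm) in wells containing 15 nM Sfp, 5 uM rhodamine-CoA and 12.5 uM BHQ-2-YbbR at pH 7.6 with 10 mM MgCl2.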
G9a block: blocks human histone lysine methyltransferase G9a; Q96KQ7; G9a H3K9 monomethylation, AlphaScreen, 2 h; AID 504332; actives 8.8% (n = 350,000); Potency, µM (highest dose often 102 µM), for the others: at the top dose activity, negative = inhibition, most hits filed as inhibitors; note: % is set by controls: 0 for no effect and ±100 for the full control effect; nearly all actives have a fitted effect of over 75% in size
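Signal arises when biotinylated H3K9 peptide, once monomethylated, bridges streptavidin donor and antibody-captured acceptor beads. Enzyme at 20 nM was preincubated 15 min with test compounds; peptide 500 nM and SAM 20 uM then reacted for 2 h.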
JMJD2A Tudor inh: inhibitors of human JMJD2A Tudor domain | O75164 | AlphaScreen JMJD2A-Tudor / H3K4me3 peptide binding | Potency, µM (doses to about 114 µM), for inactives: at the top dose activity change, negative = inhibition, usual class: inhibitors | actives 4.4% (n = 390,000) | AID 504339; note: % is set by controls: 0 for no effect and ±100 for the full control effect; nearly all actives have a fitted effect of over 50% in size
Starred values were filed as active, the others as inactive; u = inconclusive; x = no result given; [ ] = another dose, or the depositor's remark. Shown are actives, neighbours in structure and some others; about 12% of the full set was active somewhere. Calls come from the whole dose curve; as a rule, active = well fitted curve in the direction sought with a large enough effect; inconclusive = small, poorly fitted or top-dose-only effect, or another doubt; inactive = no such curve, though single readings can be large; an effect the other way counts as inactive or inconclusive. Potency is the fitted concentration of half-maximal effect.

SMILES	HP1b binding inh	TDP1 block	BAZ2B inh	Sfp PPTase inh	G9a block	JMJD2A Tudor inh
O=C(Nc1nc2c(s1)CN(Cc1ccccc1)CC2)C1CCCC1	15%	10%	u	-7%	45µM*	-14%
N=C1/C(=C/c2cccn2Cc2ccc(Cl)cc2)C(=O)N=C2SC=CN12	-9%	5%	u	40µM*	7%	-17%
Cn1nc(Cc2n[nH]c(=S)n2C)c2ccccc2c1=O	32%	x	1%	2%	x	4µM*
N#Cc1ccc(S(=O)(=O)Nc2ccccc2N2CCOCC2)cc1	40%	4%	x	x	x	-14%
CC(C)(C)c1csc(N/N=C/c2cccnc2)n1	2%	10%	40µM*	-28%	u	u
Cc1ccc(S(=O)(=O)/N=C(/Nc2ccc([N+](=O)[O-])cc2[N+](=O)[O-])c2ccccc2)cc1	-10%	6%	x	x	x	u
COc1ccc(N2C=C3C(=O)C(C)(OC(=O)C4CCCC4)C(=O)C=C3C=C2c2ccsc2)cc1 (configuration not stated)	x	7%[21 µM]	x	-17%	x	x
O=C(CSc1nc2cccnc2n1Cc1ccccc1)N1CCCC1	u	6%	-3%	15%	20%	32µM*
CCN(CC)S(=O)(=O)c1ccc(O)c(NS(=O)(=O)c2ccccc2F)c1	u	3%	-5%	50µM*	1.4µM*	-23%[57.1 µM]
Cn1c(SCC(=O)c2ccc(O)cc2O)nnc1-c1ccccc1	-8%	-6%	3%	-1%	-5%	-8%
O=C(NCC1COc2ccccc2O1)c1c[nH]c2ccc(S(=O)(=O)N3CCOCC3)cc2c1=O (configuration not stated)	13%	5%	9%	16%	u	-14%
COC(=O)C1=C(C)N(C2CCCCC2)C(=O)/C1=C\c1cccs1	-33%	2%	3.2µM*	12%	3.2µM*	u
CC(C)(C)c1ccc(C(=O)CC(Sc2ccc(Cl)cc2)C(=O)O)cc1 (configuration not stated)	56%	0%	-3%	20µM*	45µM*	9%
O=C(Cn1cc([N+](=O)[O-])cn1)Nc1ccc(Cn2cc(Br)cn2)cc1	20%	3%	-38%	1%	2.2µM*	-6%
COc1ccc2[nH]c(=O)c(CN(Cc3ccc(C)cc3)Cc3nnnn3CC3CCCO3)cc2c1 (configuration not stated)	7%	5%	-36%	16µM*	u	-16%
CC(C)(C)c1ccc(C(=O)Nc2ccc(Cl)cc2)cc1	20%	3%	-6%	-6%	-64%[59 µM]	-3%
Cc1ccc(C)c(S(=O)(=O)N2CCCC2CNC(=O)C(=O)NCc2ccccc2C)c1 (configuration not stated)	0%	x	2%	x	3%	-12%
Cc1ccc(/C=N/n2c(C)nnc2C)s1	u	-4%	-4%	7%	u	-21%[57.1 µM]
O=c1[nH]c2cc3c(cc2cc1CN(Cc1cccnc1)C(=S)NCc1ccco1)OCCO3	-24%	0%	-34%	5µM*	40µM*	-32%
COc1ccc(OC)c(C2/C(=C(/O)c3ccc(C)cc3)C(=O)C(=O)N2Cc2ccco2)c1 (configuration not stated)	23%	0%	-38%	3%	u	-2%
O=C(CSc1nc(=O)n(Cc2ccco2)c2c1CCC2)Nc1ccccc1C(F)(F)F	21%	-3%	-10%	x	2%[59 µM]	-17%
O=C(COC(=O)c1ccc2ncsc2c1)NC(=O)C1CCCCC1	43%	1%	x	x	x	-11%
CC(C)(C)OC(=O)n1cc(CCO)c2ccccc21	35%	-2%	1%	x	11%[0.501 µM]	-15%
C/C(CS(=O)(=O)c1ccc(Cl)c(Cl)c1)=N/NC(N)=S	17%	-1%	7%	u	6%	-12%
N[C@H](CCC(=O)NCC(=O)O)C(=O)O	x	0%	x	-3%	36%[59 µM]	x
SMILES	HP1b binding inh	TDP1 block	BAZ2B inh	Sfp PPTase inh	G9a block	JMJD2A Tudor inh
Cc1ccccc1-n1c(-c2cccnc2)n[nH]c1=S	38%	u	-4%	7%	5µM*	11µM*
O=C(NC1CCCCC1)C(Cc1ccccc1)NS(=O)(=O)c1cccs1 (configuration not stated)	19%	4%	-3%	7%	-2%	-15%
COC(=O)CNC(c1ccccc1)c1cc(Br)ccc1NC(=O)CCN1CCOCC1 (configuration not stated)	5%	3%	-28%	32µM*	3.2µM*	-29%
COC(=O)Nc1sc(C(=O)N(C)C)c(C)c1C(=O)OC	17%	0%	-6%	6%	26%[0.0925 µM]	-9%
COC(=O)C1=C(C)N(Cc2cccnc2)C(=O)/C1=C\c1sccc1C	35µM*	8%	35µM*	-22%	x	45µM*
COc1ccccc1NC(=O)CSc1nnc(NC(=O)C2CCC2)s1	21%	9%[0.0935 µM]	-2%	2%	59%	-15%
c1ccc(-c2sc3ccccc3c2-c2ccc(OCCN3CCCCC3)cc2)cc1	8%	7%	x	x	x	-36%
NS(=O)(=O)c1ccc(NC(=S)N2CCN(Cc3ccc4c(c3)OCO4)CC2)cc1	-1%	-3%	-37%	22µM*	-106%[59 µM]	-22%
Cc1nc(SCc2nc3c(F)cccc3[nH]2)c2oc3ccccc3c2n1	29%	-13%	x	x	x	79µM*
Fc1ccc(-c2nnc3sc(C4COc5ccccc5O4)nn23)cc1 (configuration not stated)	6%	4%	-5%	-8%	-38%	-15%
CCN(Cc1cccs1)C(=O)CN1CCN(S(=O)(=O)c2ccc3c(c2)OCCCO3)CC1	24%	0%	9%	x	45µM*	-6%
CC1CCCC(CC(N)=O)CC1 (configuration not stated)	11%	x	x	x	x	-12%
COc1ccc(-c2nc3nc(N)nn3cc2C)cc1F	19%	-3%	1%	7%	-17%	-2%
CCC(C(=O)N/N=C/c1cccnc1)c1ccccc1 (configuration not stated)	32%	4%	-20%	2%	32%	-15%
CCOC(=O)c1cccc(NC(=O)c2sc3nc[nH]c(=O)c3c2C)c1	22%[57 µM]	1%	1%	x	5%[59 µM]	-12%
COc1cc(C(=S)N2CCN(C(c3ccccc3)c3ccccc3)CC2)cc(OC)c1O	u	x	40µM*	16µM*	7.9µM*	56µM*
